Reference: PubChem BioAssay AID1159580 (chemical genetic matrix, 2015)
Out of some 5,500 compounds screened, about 2,000 (36%) were called active. Another 18% or so got no clear call; they are omitted. No stated cut-off is given here; in the data, active means normalized growth mostly below about 0.91 (no sharp cut-off); inconclusive means no clear call, values can overlap the other calls; inactive means mostly above about 0.92. This is one part of the list.

Assay: chemical genetic growth profiling, strain panel (AID 1159580);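 further: tested at 20 µM; growth read once vehicle control cultures reached saturation at 30 °C; 1 = growth at the plate median or of vehicle wells; lower values mean less growth of the strain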
Details: S. cerevisiae deletion strains, growth OD

Measured: normalized growth

O=c1cc(-c2ccc(O)cc2)oc2ccc(O)cc12
inactive: locus YAL021C, strain ccr4, hits give low values 0.99 | locus YAL026C, strain drs2, hits give low values 0.956 | locus YAL030W, strain snc1, hits give low values 0.972 | locus YBL061C, strain skt5, hits give low values 0.964 | locus YBR009C, strain hhf1, hits give low values 0.936 | locus YBR023C, strain chs3, hits give low values 0.987 | locus YBR171W, strain sec66, hits give low values 0.981 | locus YBR231C, strain swc5, hits give low values 0.979 | locus YBR279W, strain paf1, hits give low values 0.978 | locus YCL011C, strain gbp2, hits give low values 0.949 | locus YCL016C, strain dcc1, hits give low values 0.981 | locus YCL061C, strain MRC1, hits give low values 0.987 | locus YCL069W, strain vba3, hits give low values 0.98 | locus YCR088W, strain abp1, hits give low values 0.977 | locus YDL005C, strain med2, hits give low values 0.969 | locus YDL040C, strain nat1, hits give low values 0.985 | locus YDR001C, strain nth1, hits give low values 0.97 | locus YDR069C, strain doa4, hits give low values 0.922 | locus YDR137W, strain rgp1, hits give low values 0.96 | locus YDR159W, strain sac3, hits give low values 0.954 | locus YDR195W, strain ref2 0.943 | locus YDR297W, strain sur2, hits give low values 0.958 | locus YDR334W, strain swr1, hits give low values 0.976 | locus YDR335W, strain msn5, hits give low values 0.979 | locus YDR392W, strain spt3, hits give low values 0.935 | locus YEL003W, strain gim4, hits give low values 0.97 | locus YEL037C, strain rad23, hits give low values 0.971 | locus YEL061C, strain CIN8 (second series), hits give low values 0.952 | locus YER015W, strain faa2, hits give low values 0.997 | locus YER016W, strain bim1, hits give low values 0.983 | locus YER111C, strain swi4, hits give low values 0.973 | locus YER155C, strain BEM2 (second series), hits give low values 0.963 | locus YFR010W, strain ubp6, hits give low values 0.938 | locus YGL167C, strain pmr1, hits give low values 0.949 | locus YGL173C, strain kem1, hits give low values 0.961 | locus YGL227W, strain vid30, hits give low values 0.96 | locus YGL240W, strain doc1, hits give low values 0.964 | locus YGL253W, strain hxk2, hits give low values 0.992 | locus YHR013C, strain ard1, hits give low values 0.938 | locus YHR027C, strain rpn1, hits give low values 0.962 | locus YHR030C, strain SLT2, hits give low values 0.989 | locus YHR079C, strain IRE1, hits give low values 0.992 | locus YHR142W, strain chs7, hits give low values 0.976 | locus YJL092W, strain hpr5, hits give low values 0.984 | locus YJL095W, strain BCK1 (second series), hits give low values 0.978 | locus YJL095W, strain BCK1, hits give low values 1 | locus YJL115W, strain asf1, hits give low values 0.978 | locus YJL129C, strain trk1, hits give low values 0.942 | locus YJL154C, strain vps35, hits give low values 0.991 | locus YJL164C, strain tpk1, hits give low values 0.958 | locus YJL166W, strain qcr8, hits give low values 0.977 | locus YJL187C, strain SWE1, hits give low values 0.973 | locus YJR066W, strain TOR1, hits give low values 0.933 | locus YKL160W, strain elf1, hits give low values 0.987 | locus YKR026C, strain gcn3, hits give low values 0.963 | locus YKR091W, strain srl3, hits give low values 0.984 | locus YLL001W, strain dnm1, hits give low values 0.964 | locus YLL026W, hits give low values 0.986 | locus YLL041C, strain sdh2, hits give low values 0.995 | locus YLR027C, strain aat2, hits give low values 0.971 | locus YLR113W, strain HOG1, hits give low values 0.951 | locus YLR221C, strain rsa3, hits give low values 0.988 | locus YLR258W, strain gsy2, hits give low values 0.977 | locus YLR262C, strain YPT6 (second series), hits give low values 0.959 | locus YLR320W, strain mms22, hits give low values 0.964 | locus YLR342W, strain FKS1, hits give low values 0.97 | locus YLR357W, strain rsc2, hits give low values 0.982 | locus YLR370C, strain arc18, hits give low values 0.947 | locus YLR384C, strain iki3, hits give low values 0.969 | locus YML120C, strain ndi1, hits give low values 0.956 | locus YMR058W, strain fet3, hits give low values 0.961 | locus YMR125W, strain sto1, hits give low values 0.947 | locus YMR129W, hits give low values 0.973 | locus YMR205C, strain PFK2, hits give low values 0.946 | locus YMR231W, strain pep5, hits give low values 0.974 | locus YNL071W, strain lat1, hits give low values 0.984 | locus YNL183C, strain NPR1, hits give low values 0.932 | locus YNL209W, strain ssb2, hits give low values 0.975 | locus YNL248C, strain rpa49, hits give low values 0.988 | locus YNL322C, strain KRE1 (second series), hits give low values 0.97 | locus YNR049C, strain mso1, hits give low values 0.989 | locus YOR001W, strain rrp6, hits give low values 0.991 | locus YOR070C, strain gyp1, hits give low values 0.988 | locus YOR080W, strain dia2, hits give low values 0.967 | locus YOR083W, strain WHI5, hits give low values 0.918 | locus YOR106W, strain vam3, hits give low values 0.974 | locus YOR231W, strain MKK1, hits give low values 0.968 | locus YOR265W, strain rbl2, hits give low values 0.961 | locus YOR270C, strain vph1, hits give low values 0.919 | locus YOR290C, strain snf2, hits give low values 0.943 | locus YPL051W, strain arl3, hits give low values 0.971 | locus YPL078C, strain atp4, hits give low values 0.987 | locus YPL106C, strain sse1, hits give low values 0.888 | locus YPL240C, strain hsp82, hits give low values 0.981 | locus YPL256C, strain CLN2, hits give low values 0.973
